Source: PubChem BioAssay (NCATS)
Records with an inconclusive call do not appear. Entries that show only a call come without a potency. A number with no mark means an inactive call. Active and inactive are the calls of the source. The call rests on the fitted dose curve; in most records, active means well fitted curve in the direction sought with a large enough effect; inconclusive means small, poorly fitted or top-dose-only effect, or another doubt; inactive means no such curve, though single readings can be large; an effect the other way counts as inactive or inconclusive.

Experiments:
[1] = Quantitative highthroughput screen to assess conditional lethalithy of NOMO1 cells grown in Human Plasma-Like Medium with dialyzed fetal bovine serum (HPLM+ds) (AID 1963878); further: nearly all actives have a fitted effect of over 35% in size
In short: (§1)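 Each medium arm—HPLM with 10% dialyzed FBS, or RPMI1640 with 5 mM glucose and 10% untreated or dialyzed FBS—was screened against an 11-point, 3-fold compound titration for 48 h at 37 °C, with CellTiter-Glo luminescence as endpoint.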

[2] = Quantitative highthroughput screen to assess conditional lethalithy of P12 Ichikawa cells grown in Human Plasma-Like Medium with dialyzed fetal bovine serum (HPLM+ds) (AID 1963879); conditions: Potency: viability; further: nearly all actives have a fitted effect of over 35% in size; further: potency means the concentration at half of the fitted maximal effect; on viability: series mostly up to about 46 µM
In short: as §1

[3] = Quantitative highthroughput screen to assess conditional lethalithy of P12 Ichikawa cells grown in RPMI1640 with dialyzed fetal bovine serum (RPMI+ds) (AID 1963880); conditions: Potency: P12-Ichikawa viability; further: nearly all actives have a fitted effect of over 35% in size; further: potency means the concentration at half of the fitted maximal effect
In short: as §1

[4] = Quantitative highthroughput screen to assess conditional lethalithy of P12 Ichikawa cells grown in RPMI1640 with untreated serum (RPMI+s) (AID 1963881); conditions: Potency: viability; further: series mostly up to about 46 µM; nearly all actives have a fitted effect of over 35% in size
In short: as §1

[5] = Quantitative highthroughput screen to assess conditional lethalithy of SEM cells grown in Human Plasma-Like Medium with dialyzed fetal bovine serum (HPLM+ds) (AID 1963882); further: nearly all actives have a fitted effect of over 35% in size; further: potency means the concentration at half of the fitted maximal effect; on viability: series mostly up to about 46 µM
In short: as §1

[6] = Quantitative highthroughput screen to assess conditional lethalithy of SEM cells grown in RPMI1640 with unreated serum (RPMI+s) (AID 1963883); further: nearly all actives have a fitted effect of over 35% in size; further: potency means the concentration at half of the fitted maximal effect
In short: as §1

[7] = Quantitative highthroughput screen to assess conditional lethalithy of SEM cells grown in RPMI1640 with dialyzed fetal bovine serum (RPMI+ds) (AID 1963884); further: nearly all actives have a fitted effect of over 35% in size; further: potency means the concentration at half of the fitted maximal effect; on viability: series mostly up to about 46 µM
In short: as §1

[8] = Quantitative highthroughput screen to assess conditional lethalithy of NOMO1 cells grown in RPMI1640 with dialyzed fetal bovine serum (RPMI+ds) (AID 1963877); further: nearly all actives have a fitted effect of over 30% in size; further: potency means the concentration at half of the fitted maximal effect; on viability: series mostly up to about 46 µM
In short: as §1

[9] = Cellular viability qHTS for adrenocortical cancer (ACC) cell line NCI-H295R (AID 1963990); further: nearly all actives have a fitted effect of over 60% in size
In short: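 Viability of NCI-H295R after 48 h of treatment (final up to 46 uM) measured through cellular ATP luminescence.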

[10] = Cellular viability qHTS for adrenocortical cancer (ACC) cell line SW-13 (AID 1963989); conditions: SW-13 ACC cells viability, CellTiter-Glo, 48 h; activity (max response): hits give low values;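 further: cells grown in serum-free medium with ITS supplement; nearly all actives have a fitted effect of over 65% in size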
In short: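 Here, serum-free SW-13 cultures were dosed up to 46 uM. Following 48 h, ATP-dependent luminescence (CellTiter-Glo) reported viable cells, and logistic modeling produced IC50 values.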

Compound	Potency [1]	Potency [2]	Potency [3]	Potency [4]	Potency [5]	Potency [6]	Potency [7]	Potency [8]	Potency [9]	activity (max response) [10]
CN1[C@@H]2CCC[C@@H]1CC(NC(=O)c1nn(C)c3ccccc13)C2 (some centres not stated)	inactive	inactive	inactive	inactive	inactive	inactive	inactive			
Cc1c(C)c2c(c(C)c1O)CCC(C)(COc1ccc(CC3SC(=O)NC3=O)cc1)O2 (configuration not stated)	inactive	inactive		inactive	16.6 µM (active)			inactive	inactive	
CC[C@H]1OC(=O)[C@H](C)[C@@H](O[C@H]2C[C@@](C)(OC)[C@@H](O)[C@H](C)O2)[C@H](C)[C@@H](O[C@@H]2O[C@H](C)C[C@H](N(C)C)[C@@H]2O)[C@](C)(OC)C[C@@H](C)C(=O)[C@H](C)[C@@H](O)[C@]1(C)O		inactive	inactive	inactive	inactive	inactive	inactive	inactive		
COc1ccc2cc1Oc1ccc(cc1)C[C@H]1c3cc(c(OC)cc3CCN1C)Oc1c(OC)c(OC)cc3c1[C@H](C2)N(C)CC3	inactive				inactive			inactive		
Cc1ccc(NC(=O)Nc2cc(C(F)(F)F)ccc2F)cc1Nc1ccc2c(c1)NC(=O)C2=Cc1ccc[nH]1					18.7 µM (active)	18.7 µM (active)	16.6 µM (active)	20.9 µM (active)		
COC1CCC(N(C(=O)C2CCC(C)CC2)c2cc(C3=CCCCC3)sc2C(=O)O)CC1 (configuration not stated)		18.7 µM (active)	14.8 µM (active)					inactive	inactive	0.0132%
COc1cc([C@H]2Oc3cc([C@H]4Oc5cc(O)cc(O)c5C(=O)[C@H]4O)ccc3O[C@H]2CO)ccc1O	inactive	inactive	inactive			inactive		inactive		
